Records with an inconclusive call do not appear. A number with no mark means an inactive call. Calls of active or inactive are those of the source. Calls come from the whole dose curve; as a rule, active = well fitted cell-killing curve with a large enough effect; inconclusive = small, poorly fitted or top-dose-only effect; inactive = no such curve, though single readings can be large or run the other way.
assay: qHTS of pediatric cancer cell lines to identify multiple opportunities for drug repurposing: Primary screen for SJ-GBM2 cells (AID 1347091); conditions: SJ-GBM2 viability, CellTiter-Glo luminescence, 48 h; series mostly up to 46 µM; activity change, negative = cytotoxic: at the top concentration
From the text: Drug repurposing or repositioning has been offered as a strategy for drug development in oncology programs. This approach has special potential for childhood cancers and other rare or orphan diseases, where the expected return on new drug development has been a disincentive to pharmaceuticals.
In this project we exploit the poly-pharmacology of drugs to discover new indications via phenotypic screening of a panel of 19 well-characterized cell lines derived from solid tumors seen in children and adolescents. The goal is to identify approved drugs with previously unrecognized anticancer properties that has the potential to reveal new mechanisms and biological processes involved in carcinogenesis or drug resistance. We employed a titration-based paradigm (quantitative high-throughput screening or qHTS), where all compounds were tested at multiple concentrations for their effect on cell viability. Concentration-response curves (CRCs) were derived directly from the primary screen, and both potency and efficacy values were used to identify compounds with robust bioactivity profiles. We screened the NIH Chemical Genomics Center (NCGC) Pharmaceutical Collection (NPC) and Mechanism Interrogation Plate (MIPE) small molecule collections of approved and investigational compounds against these cell lines; and measured metabolically active cells after 48 hours of compound treatment as a proxy for cell viability.
Assay Submitter: Nathalia J. Martinez, National Center for Advancing Translational Sciences, National Institutes of Health, Rockville, MD, USA; email: natalia.martinez@nih.gov
[1] Shen, M et al. Quantitative high-throughput phenotypic screening of pediatric cancer cell lines identifies multiple opportunities for drug repurposing. Oncotarget 2017 Dec 19;9(4):4758-4772. PMID 29435139.
The cells were obtained from University of North Carolina (UNC), Pediatric Preclinical Testing Program (PPT), and Coriell Institute (CI).
qHTS cell viability assay:
Cells were assayed in growth media at a density of 500-1,000 cells/well. Five microliters of cells were dispensed into 1,536-well, white, solid-bottom, TC-treated plates (Greiner Bio One) using a multidrop dispenser and incubated at 37 degrees C, 5% CO2, under a humidified atmosphere for 5 hours. Twenty-three nanoliters of compounds and controls (neutral control DMSO or positive control bortezomib at final concentration of 2.3 µM) were subsequently transferred by Kalypsys pintool. For primary screens, the MIPE collection was tested at 11-point dilutions (final concentrations range from 0.78 nM to 46 µM) and the NPC collection at 8-point dilutions (final concentrations range from 0.59 nM to 46 µM). Compounds tested in follow-up screens were assayed at 11-point dilutions. Cells were incubated for 48 hours, followed by addition of 3 uL of CellTiter-Glo (Promega). After a 15 min incubation at room temperature, samples were analyzed for luminescence intensity using a ViewLux High-throughput CCD imager equipped with clear filters.
Potency is the fitted concentration of half-maximal effect.

SMILES | Potency | activity change, negative = cytotoxic [%]
FC(F)(F)c1ccc(C=Cc2nc(COc3ccc(CCCCn4ccnn4)cc3)co2)cc1 | 0.0037 µM (active) | 
CC[C@H](C)n1cc(C)c2c(C(=O)NCc3c(C)cc(C)[nH]c3=O)cc(-c3ccc(N4CCNCC4)nc3)cc21 |  | 29.9
O=C1C(CCC(O)c2ccc(F)cc2)C(c2ccc(O)cc2)N1c1ccc(F)cc1 (stereo not given) |  | 0.287
Cc1ccc(S(=O)(=O)OCC(=O)Nc2ccc(C(=O)O)c(O)c2)cc1 |  | 18.9
CC(C)c1c(C(=O)Nc2ccccc2)c(-c2ccccc2)c(-c2ccc(F)cc2)n1CC[C@H](O)C[C@@H](O)CC(=O)O | 16.6 µM (active) | 
CC[C@H]1OC(=O)[C@H](C)[C@@H](O[C@H]2C[C@@](C)(OC)[C@@H](O)[C@H](C)O2)[C@H](C)[C@@H](O[C@@H]2O[C@H](C)C[C@H](N(C)C)[C@H]2O)[C@](C)(O)C[C@H](C)C(=NOCOCCOC)[C@H](C)[C@@H](O)[C@]1(C)O |  | -12.4
NC[C@H]1O[C@H](O[C@@H]2[C@@H](O)[C@@H](O[C@H]3O[C@H](CO)[C@@H](O)[C@H](N)[C@@H]3O)[C@H](N)C[C@@H]2N)[C@H](O)[C@@H](O)[C@H]1O |  | 0.862
Cc1ccc(NC(=O)c2cccc(N(C)C)c2)cc1NC(=O)c1ccc(O)cc1 |  | -6.78
CN1CCC[C@H]1CCO[C@](C)(c1ccccc1)c1ccc(Cl)cc1 |  | -7.99
Cc1cnc(Nc2cccc(CN3CCOCC3)c2)nc1Nc1cccc(S(=O)(=O)NC(C)(C)C)c1 | 4.18 µM (active) | 
COc1ccc(-c2oc3c(CC=C(C)C)c(O)cc(O)c3c(=O)c2O)cc1 | 18.7 µM (active) | 
O=C(O)CCC=CCC[C@@H]1[C@H](N2CCCCC2)[C@@H](O)C[C@@H]1OCc1ccc(-c2ccccc2)cc1 |  | -7.41
c1ccc(CNc2nc(N3CCOc4ccccc43)nc3c2CCCC3)cc1 | 23.5 µM (active) | 
CCC=CC[C@H]1C(=O)CC[C@@H]1CC(=O)OC |  | 15.5
Oc1ccc(C=Cc2cc(O)cc(O)c2)cc1 | 18.7 µM (active) | 
CC[C@@H]([C@H](C)O)n1ncn(-c2ccc(N3CCN(c4ccc(OCC5CO[C@@](Cn6cncn6)(c6ccc(F)cc6F)C5)cc4)CC3)cc2)c1=O (stereo not given in full) | 18.7 µM (active) | 
COc1cc(Nc2nc3ccccc3nc2NS(=O)(=O)c2ccc(NC(=O)c3ccc(C)c(OC)c3)cc2)cc(OC)c1 | 23.5 µM (active) | 
CC(C)(C)c1[nH]cnc1C=c1[nH]c(=O)c(=Cc2ccccc2)[nH]c1=O | 0.001 µM (active) | 
CCN1CCC(n2cc(CNc3cc(Cl)c4ncc(C#N)c(Nc5ccc(F)c(Cl)c5)c4c3)nn2)CC1 | 18.7 µM (active) | 
CC(C)(F)C[C@H](N[C@@H](c1ccc(-c2ccc(S(C)(=O)=O)cc2)cc1)C(F)(F)F)C(=O)NC1(C#N)CC1 | 14.8 µM (active) | 

SMILES | Potency | activity change, negative = cytotoxic [%]
CC(C)(CO)[C@@H](O)C(=O)NCCC(=O)O |  | 3.39
O=c1cc(-c2ccc(O)c(O)c2)oc2cc(O)cc(O)c12 |  | 9.8
CC(C)(OCc1nn(Cc2ccccc2)c2ccccc12)C(=O)O |  | 0.715
C[C@@H](N)c1ccc(C(=O)Nc2ccnc3[nH]ccc23)cc1 | 11.8 µM (active) | 
C[C@@]1(C(=O)Nc2ccc(F)nc2)CCCN1c1nc(Nc2cc(C3CC3)[nH]n2)c2cccn2n1 | 0.187 µM (active) | 
CN(C)c1nc(Cc2ccc(NC(=O)c3ccc(C(F)(F)F)cc3)cc2)nc(N(C)C)c1CC(=O)O |  | 45.2
CN(C)c1ccc(-c2nc3ncc(Cl)c(N4CCN(CC(=O)Nc5nccs5)CC4)c3[nH]2)cc1 | 14.8 µM (active) | 
CCCCC[C@H](O)C=C[C@H]1[C@H](O)CC(=O)[C@H]1CCCCCCC(=O)O |  | 18.6
CCOC(=O)[C@H]1O[C@H]1C(=O)N[C@@H](CC(C)C)C(=O)NCCC(C)C |  | -8.56
O=S(=O)(O)c1ccc2cc(N=Nc3cc(S(=O)(=O)O)c4cccnc4c3O)ccc2c1 |  | 1.72
Cc1ccc(C(=O)N(CCCN)[C@@H](c2nc3cc(Cl)ccc3c(=O)n2Cc2ccccc2)C(C)C)cc1 | 0.001 µM (active) | 
COc1ccc(-c2cc(=O)c3c(O)cc(O[C@@H]4O[C@H](CO[C@@H]5O[C@@H](C)[C@H](O)[C@@H](O)[C@@H]5O)[C@@H](O)[C@H](O)[C@@H]4O)cc3o2)cc1O |  | 30.4
Cc1nc(C(=O)NCC(=O)O)c(O)c2ccc(Oc3ccccc3)cc12 |  | -11.7
O=C(c1ccc(C=Cc2n[nH]c3ccccc23)cc1)N1CCNCC1 | 4.18 µM (active) | 
CNc1nc(Nc2ccc(C(=O)N3CCOCC3)cc2OC)ncc1Cl |  | -4.75
NC(=O)c1ccc(N(C(N)=O)c2c(F)cccc2F)nc1-c1ccc(F)cc1F |  | -12
C#C[C@]1(O)CC[C@H]2[C@H]3CCc4cc(OC)ccc4[C@H]3CC[C@@]21C |  | -18.1
CC(C)Oc1cc(Nc2nc(N[C@@H](C)c3ccc(F)cn3)ncc2Cl)[nH]n1 | 16.6 µM (active) | 
COc1ccc(-c2cc3nccn3c(Nc3ncccc3C(N)=O)n2)cc1OC | 1.18 µM (active) | 
O=c1[nH]c(=O)n([C@H]2C[C@@H](O)[C@@H](CO)O2)cc1I |  | 5.99
